Results published in PubChem BioAssay (Tox21).
“And” between values parts separate entries of the source, which are not always exact repeats. Identical values can stand only once. Results filed as inconclusive are left out. The source made the active and inactive calls. Unless noted, calls follow the shape of the dose curve; as a rule, active = well fitted curve in the direction sought with a large enough effect in the repeat runs; inconclusive = weak or mixed curves; inactive = no such curve, though single readings can be large; an effect the other way counts as inactive or inconclusive.

Experiments:
[1] = qHTS assay to identify small molecule agonists of the endoplasmic reticulum stress response signaling pathway - cell viability counter screen (AID 1159517; calls by dose curve; also: nearly all actives have a fitted effect of over 50% in size; also: potency is read from the fitted curve at half-maximal effect)
How it was run: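 Luminescence readout: CellTiter-Glo, 30 min RT, same wells as the ESRE-bla reporter read. HeLa ESRE-bla, 1,500 cells/well, o/n 37 C; cpd 5 hr 37 C/5% CO2.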

[2] = molecular target: Nuclear receptor ROR-gamma (Homo sapiens) (UniProt P51449); assay: qHTS assay to identify small molecule antagonists of the retinoid-related orphan receptor gamma (ROR-gamma) signaling pathway (AID 1159521; also: nearly all actives have a fitted effect of over 50% in size; also: potency is read from the fitted curve at half-maximal effect)
How it was run: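 Readout: ONE-Glo luciferase luminescence, 30 min at room temperature. System: Tet-on RORγ CHO, RORE-LUC. Sequence: compound 2 h, doxycycline 1 uM final, 16 h at 37 C.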

[3] = qHTS assay to identify small molecule agonists of the AP-1 signaling pathway - cell viability counter screen (AID 1159525; calls by dose curve; also: nearly all actives have a fitted effect of over 55% in size; also: potency is read from the fitted curve at half-maximal effect)
How it was run: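 ME-180 AP-1-bla, 2500 cells/well, Opti-MEM + 0.5% dialyzed FBS; overnight 37 °C; cpd 15-pt titration, 5 h 37 °C; CellTiter-Glo 30 min RT; luminescence read; normalised to TOAB and DMSO controls.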

[4] = qHTS assay to identify small molecule agonists of the RXR signaling pathway - cell viability counter screen (AID 1159529); also: nearly all actives have a fitted effect of over 50% in size; also: potency is read from the fitted curve at half-maximal effect
How it was run: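 Tox21 10K compounds were tested for cytotoxicity against GeneBLAzer RXR-alpha HEK 293T cells grown in 2% charcoal-stripped FBS. Exposure lasted 16 hr at 37 C, 5% CO2; viability read by CellTiter-Glo luminescence.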

[5] = qHTS assay to identify small molecule antagonists of the retinoid acid receptor (RAR) signaling pathway - cell viability counter screen (AID 1159551); also: nearly all actives have a fitted effect of over 35% in size; also: potency is read from the fitted curve at half-maximal effect
How it was run: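 Seed C3RL4 cells; next day add compound, then retinol to 1 uM final; incubate 6 h at 37 C; add CellTiter-Glo; read luminescence after 30 min at RT.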

[6] = qHTS assay to identify small molecule antagonists of the vitamin D receptor (VDR) signaling pathway - cell viability counter screen (AID 743225); also: nearly all actives have a fitted effect of over 50% in size; also: potency is read from the fitted curve at half-maximal effect
How it was run: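 Cytotoxicity toward the VDR-bla HEK 293T line was scored by ATP-based CellTiter-Glo luminescence, read in the wells already used for the beta-lactamase readout after 16 h compound treatment under 3 nM 1-alpha,25-dihydroxyvitamin D3 stimulation.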

[7] = qHTS assay to identify small molecule antagonists of the retinoid-related orphan receptor gamma (ROR-gamma) signaling pathway - cell viability counter screen (AID 1159520); also: nearly all actives have a fitted effect of over 50% in size; also: potency is read from the fitted curve at half-maximal effect
How it was run: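 Tet-on ROR gamma CHO cells (1,000/well) were plated 4 hr, given compounds in DMSO for 2 hr at 37 C, then induced with 1 uM final doxycycline for 16 hr. Viability was read as ATP by CellTiter-Glo luminescence after 30 min.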

[8] = qHTS assay to identify small molecule antagonists of the estrogen related receptor (ERR) signaling pathway from Tox21 library - cell viability counter screen (AID 1224834); also: nearly all actives have a fitted effect of over 30% in size; also: potency is read from the fitted curve at half-maximal effect
How it was run: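 CellTiter-Fluor fluorescence measured; ERR cells; 17.5 h compound incubation at 37 C; 30 min reagent step.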

[9] = qHTS assay to identify small molecule agonists of the AP-1 signaling pathway (AID 1159526; calls by dose curve)
[10] = molecular target: Retinoic acid receptor RXR-alpha (Homo sapiens) (UniProt P19793); assay: qHTS assay to identify small molecule agonists of the RXR signaling pathway (AID 1159527; calls by dose curve; also: nearly all actives have a fitted effect of over 35% in size)
How it was run: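 Reporter activation is measured as beta-lactamase activity via FRET substrate cleavage (emission 460/530 nm) in HEK 293T cells expressing an RXR-alpha-driven bla construct, following 16 hr compound exposure at 37 C.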

[11] = qHTS assay to identify small molecule antagonists of the retinoic acid receptor (RAR) signaling pathway (AID 1159552; also: nearly all actives have a fitted effect of over 50% in size; also: potency is read from the fitted curve at half-maximal effect)
How it was run: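 Overnight-plated C3RL4 reporter cells get compound, then retinol to 1 uM final; plates sit 6 hr at 37 C, 5% CO2. A luciferase reagent is added and light output recorded after 30 min at room temperature.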

[12] = qHTS assay to identify small molecule antagonists of the estrogen related receptor (ERR) signaling pathway - cell viability counter screen (AID 1224818);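 also: series mostly up to about 46 µM; viability measured after 17.5 h of compound exposure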
How it was run: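 In the same ERR cell assay, compound-treated wells (17.5 h, 37 C) were multiplexed with a fluorogenic viability reagent, CellTiter-Fluor, read after 30 min to flag cytotoxic substances.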

[13] = qHTS assay to identify small molecule agonists of the estrogen related receptor (ERR) signaling pathway (AID 1224820)
How it was run: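 Quantitative HTS of the LOPAC library used NTP ERR reporter cells treated 18 h at 37 C. Signal is luminescence after One-Glo addition and a 30 min room-temperature incubation.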

[14] = qHTS assay to identify small molecule antagonists of the estrogen related receptor signaling pathway with the pleiotropic PPARgamma coactivator (PGC) cell viability counter screen (AID 1224822; also: series mostly up to about 46 µM)
How it was run: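 Compounds in DMSO, with positive and negative controls, were applied to PGC/ERR cells (2,000/well) and left 17.5 h at 37 C before CellTiter-Fluor detection.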

[15] = qHTS assay to identify small molecule agonists of the estrogen related receptor signaling pathway with the pleiotropic PPARgamma coactivator (PGC) (AID 1224823)
How it was run: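 Cell-based luciferase assay in the NTP-supplied PGC/ERR line, 2,000 cells/well; 18 h compound exposure at 37 C, luminescence after One-Glo.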

[16] = qHTS assay to identify small molecule agonists of the retinoic acid receptor (RAR) signaling pathway (AID 1159553); also: potency is read from the fitted curve at half-maximal effect
How it was run: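 Activation of retinol signaling was monitored via a RARE luciferase reporter in C3RL4 cells. After 6 hr compound treatment at 37 C, detection reagent was added for 30 min at room temperature before luminescence reading.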

Measured: Potency

Retinoic acid receptor RXR-alpha (Homo sapiens), sequence (P19793 whole entry, looked up): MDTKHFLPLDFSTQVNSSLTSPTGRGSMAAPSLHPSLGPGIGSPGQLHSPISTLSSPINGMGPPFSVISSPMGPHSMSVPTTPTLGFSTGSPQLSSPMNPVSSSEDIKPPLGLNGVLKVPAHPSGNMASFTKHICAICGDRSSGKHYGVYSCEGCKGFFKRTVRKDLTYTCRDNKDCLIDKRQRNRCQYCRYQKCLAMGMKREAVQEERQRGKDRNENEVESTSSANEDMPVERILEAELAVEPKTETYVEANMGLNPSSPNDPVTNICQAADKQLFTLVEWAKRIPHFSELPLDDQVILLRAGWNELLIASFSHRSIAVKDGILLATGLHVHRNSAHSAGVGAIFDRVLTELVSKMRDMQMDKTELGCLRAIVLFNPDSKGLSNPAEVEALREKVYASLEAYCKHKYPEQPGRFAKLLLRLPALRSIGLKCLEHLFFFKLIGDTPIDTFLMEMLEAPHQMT

Clc1ccc(C(c2ccccc2Cl)C(Cl)(Cl)Cl)cc1 (centres undefined)
active: [1] 43.9 µM | [2] 40.2 µM | [3] 36.1 µM | [4] 49.3 µM and 25.6 µM
inactive: [5]

CCCCCCCCCCCCCCCC[N+](C)(C)C
active: [6] 21.1 µM and 21.9 µM and 23.9 µM | [1] 23.7 µM and 43.6 µM | [7] 29.5 µM and 61.1 µM and 29.8 µM | [2] 7.42 µM and 12.2 µM and 5.96 µM | [3] 49 µM and 26.8 µM | [4] 10.6 µM and 24.5 µM and 12 µM | [8] 23.5 µM and 61.1 µM and 18.8 µM

Cc1ccc(CCl)cc1
inactive: [7] | [2] | [3] | [9] | [10] | [4] | [5] | [11] | [8]

ClC1=C(Cl)[C@]2(Cl)[C@@H]3[C@@H]4C[C@@H]([C@H]5O[C@@H]45)[C@@H]3[C@@]1(Cl)C2(Cl)Cl
inactive: [12] | [13] | [14] | [15]
active: [1] 54.9 µM | [7] 61.1 µM | [3] 43.6 µM | [5] 61.1 µM | [11] 27.3 µM | [8] 54.5 µM

CC(=O)C(Cl)(Cl)Cl
active: [2] 9.35 µM | [11] 29.6 µM | [8] 20.9 µM
inactive: [1] | [3] | [5] | [16]

CCC(C)c1cc([N+](=O)[O-])cc([N+](=O)[O-])c1OC(=O)C=C(C)C (centres undefined)
active: [2] 17.2 µM | [8] 27.3 µM
inactive: [1] | [3]

c1ccc(Nc2ccc3ccccc3c2)cc1
inactive: [6] | [1] | [2] | [10] | [11] | [8]
active: [3] 48.7 µM | [16] 3.05 µM and 8.63 µM

BrCC(Br)c1ccccc1 (centres undefined)
inactive: [7] | [2] | [3] | [9] | [10] | [4] | [5] | [11] | [8]

Cc1cc(C(C)(C)c2cc(C)c(O)c(C)c2)cc(C)c1O
active: [1] 59.6 µM | [2] 26.4 µM | [11] 52.7 µM | [8] 41.8 µM

CSCCCN=C=S
active: [1] 19.5 µM
inactive: [6] | [2] | [3] | [9] | [10] | [4] | [11]

COP(N)(=S)OC
inactive: [7] | [2] | [3] | [9] | [10] | [4] | [5] | [11] | [8]

COS(=O)(=O)c1ccc(C)cc1
inactive: [7] | [2] | [3] | [9] | [10] | [4] | [5] | [11] | [8]
